In the library only some 7.3% were active in any assay of this set; here they are far more common.
FLuc modulator: counter-screen for miR-21 project: firefly luciferase inhibitors or activators | purified FLuc, Km substrates, luminescence inhibition | Potency, µM (top dose mostly 57.5 µM), for inactives: at the highest dose activity change, negative = inhibition, hits mostly inhibitors | actives 6.9% (n = 360,000);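 note: plate controls were vehicle for no effect and reference inhibitor for full effect; nearly all actives have a fitted effect of over 55% in size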
Target sequence (P08659 whole entry, looked up): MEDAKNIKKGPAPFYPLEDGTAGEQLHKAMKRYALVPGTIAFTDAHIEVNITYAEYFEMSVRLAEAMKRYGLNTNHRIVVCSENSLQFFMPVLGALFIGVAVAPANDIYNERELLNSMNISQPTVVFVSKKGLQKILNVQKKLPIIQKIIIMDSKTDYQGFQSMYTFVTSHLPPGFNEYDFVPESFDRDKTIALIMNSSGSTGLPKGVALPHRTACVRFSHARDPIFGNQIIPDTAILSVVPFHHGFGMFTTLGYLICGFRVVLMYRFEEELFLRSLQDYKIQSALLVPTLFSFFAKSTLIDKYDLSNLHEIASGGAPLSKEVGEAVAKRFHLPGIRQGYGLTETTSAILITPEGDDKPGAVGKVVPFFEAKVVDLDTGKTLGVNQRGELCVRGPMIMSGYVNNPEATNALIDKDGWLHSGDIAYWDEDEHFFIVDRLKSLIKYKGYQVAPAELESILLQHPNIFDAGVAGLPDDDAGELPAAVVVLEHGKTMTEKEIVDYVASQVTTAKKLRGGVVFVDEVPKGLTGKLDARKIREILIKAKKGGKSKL
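Biochemical qHTS of compounds, final roughly 60 µM downward over six points, against 10 nM purified firefly luciferase using Km concentrations of substrates (10 uM D-luciferin, 10 uM ATP) in Tris acetate pH 7.5 buffer; luminescence output.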
Rab9 promoter act: Rab9 promoter activation; Huh7 Rab9 promoter-luciferase reporter, luminescence, 24 h; Potency, µM (top dose mostly 9.22 µM), for inactives: at the highest dose activation, negative = inhibition, actives largely listed as activators; actives 2.8% (n = 320,000); AID 485297; note: % of control where 0% means no effect; nearly all actives have a fitted effect of over 60% in size
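Stable Rab9-luc Huh7, 1500 cells/well, 2 h settle; cmpd in DMSO, 24 h, 37 °C/5% CO2; luciferase reagent 10 min RT; luminescence.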
NPC1 prom act: activates the NPC1 promoter; Potency, µM (top dose mostly 9.22 µM), without a hit: top-dose activation, actives largely listed as activators; AID 485313; Huh7 NPC1 promoter luciferase reporter, 24 h; actives 2.4% (n = 320,000); note: % of control where 0% means no effect; nearly all actives have a fitted effect of over 60% in size
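Readout is luciferase luminescence, reflecting NPC1 promoter activation in stably transfected Huh7 cells after 24 h compound exposure at 37 °C in reduced-serum medium with 10% FBS.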
ELG1 genotoxic: inducers of genotoxicity in HEK293T ELG1-luciferase cells | actives 1.3% (n = 330,000) | HEK293T ELG1-luciferase reporter, luminescence, 16 h | AID 504466 | Potency, µM (titrated, usually from 46 µM), for inactives: at the highest dose activity change, positive = activation, hits mostly activators; note: % of control where 0% means no effect; nearly all actives have a fitted effect of over 60% in size
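Luminescence read-out: rising ELG1-luciferase signal, reflecting elevated ELG1 protein under genetic stress, flags genotoxic compounds. Cells were treated for 16 hr at 37 °C before ONE-Glo detection.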
SMN2 splice enh: increases expression of the SMN2 splice variant; HEK293 SMN2-luciferase splicing reporter, luminescence, 30-36 h; Potency, µM (top dose mostly 46.1 µM), for the others: at the highest dose activity change, positive = activation, usual class: activators; actives 2.8% (n = 210,000); note: % of control where 0% means no effect; nearly all actives have a fitted effect of over 55% in size
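HEK293 cells carry an SMN2 minigene-luciferase reporter in which exon 7 inclusion puts luciferase in frame. Cells were seeded at 2000 cells/well, attached for 10-12 hours, then exposed to compounds for 30-36 hours at 37C before ONE-Glo luminescence.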
KinaseGlo FLuc: Kinase-Glo luciferase inhibition (counter-screen); Kinase-Glo luciferase, ATP luminescence, 8 min; Potency, µM (series often up to 38.3 µM), for the others: at the highest dose activity change, negative = inhibition, hits mostly inhibitors; actives 0.28% (n = 200,000); AID 1379; Q27757; note: % is set by controls: 0 for no effect and ±100 for the full control effect; nearly all actives have a fitted effect of over 60% in size
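Compound is pinned into ATP-containing buffer (10 uM ATP, imidazole pH 7.2, 7 mM MgCl2). Kinase-Glo luciferase reagent is then added. Light output is recorded following an 8-min room-temperature incubation.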
* marks the source's active call; other numbers are inactive results. Calls come from the whole dose curve; as a rule, active = well fitted curve in the direction sought with a large enough effect; inconclusive = small, poorly fitted or top-dose-only effect, or another doubt; inactive = no such curve, though single readings can be large; an effect the other way counts as inactive or inconclusive. Potency is the fitted concentration of half-maximal effect.

O=C(NC(=S)NCc1ccc(Cl)cc1)c1ccco1 was read as ELG1 genotoxic 0%.
`O=C(O)CCNC(=S)Nc1cccc(F)c1` gave FLuc modulator 3%, Rab9 promoter act -1%, NPC1 prom act 2% and ELG1 genotoxic 0%.
For NC(=S)N/N=C/c1cn(-c2ccccc2)nc1-c1cccnc1 the results were FLuc modulator 6µM*, Rab9 promoter act 12%, NPC1 prom act 15% and ELG1 genotoxic 7%.
`CCc1ccc(C(=O)CCC2CCCCC2=O)cc1` (stereo not given) gave FLuc modulator 12µM*, Rab9 promoter act inconclusive, NPC1 prom act inconclusive, ELG1 genotoxic 18µM*, SMN2 splice enh -4% and KinaseGlo FLuc 1%.
COc1ccc2oc(C)c(C(=O)c3ccc(C)cc3)c2c1 was read as FLuc modulator 17µM*, Rab9 promoter act 4%, NPC1 prom act 10% and ELG1 genotoxic 0%.
For COC(=O)c1ccc(/C=C(\C#N)c2nc3ccccc3s2)cc1 the results were FLuc modulator inconclusive, Rab9 promoter act 6%, NPC1 prom act 6%, ELG1 genotoxic 7%, SMN2 splice enh -2% and KinaseGlo FLuc -12%.
Cc1ccc(-c2csc(Nc3ccccn3)n2)cc1 was read as FLuc modulator 0.6µM*, Rab9 promoter act 1µM*, NPC1 prom act 0.71µM* and ELG1 genotoxic 0.82µM*.
For CCOc1ccc(/C=N/NC(=O)c2ccc(Cn3cc([N+](=O)[O-])cn3)o2)cc1 the results were FLuc modulator 4.8µM*, SMN2 splice enh 27% and KinaseGlo FLuc -15%.
Screening C=CCN1C(=O)/C(=C/C(=O)OC)S/C1=N\NC(=O)c1ccccc1 returned FLuc modulator -3%, Rab9 promoter act 12%, NPC1 prom act -5% and ELG1 genotoxic 12%.
`CCOc1ccc(CCNC(=O)c2cc3c(=O)[nH]c4ccc(C)cc4c3s2)cc1OCC` gave FLuc modulator 3% and SMN2 splice enh -3%.

Screening results from PubChem.
